The record followed here is ChEMBL document CHEMBL3988442, “University of Dundee, Small-Polar-MMV Screening Library” (2021).

Molecules are shown by their SMILES. For some of these results: Potency and affinity values are given separately.

What all share (design): scale not given: direction of the effect not stated beside the values
Assay [1] concerns the target Protein translocase subunit SecA (Escherichia coli (strain K12)) (UniProt P10408). Briefly: Assay to Identify E. coli SecA ATPase Inhibitors. To be noted: 30 µM. The assay is classed as functional.
In assay [2] the target is T1, Ubiquitin-activating enzyme e1, putative (Leishmania donovani (strain BPK282A1)) (UniProt E9BSI1).
T1 sequence (whole entry): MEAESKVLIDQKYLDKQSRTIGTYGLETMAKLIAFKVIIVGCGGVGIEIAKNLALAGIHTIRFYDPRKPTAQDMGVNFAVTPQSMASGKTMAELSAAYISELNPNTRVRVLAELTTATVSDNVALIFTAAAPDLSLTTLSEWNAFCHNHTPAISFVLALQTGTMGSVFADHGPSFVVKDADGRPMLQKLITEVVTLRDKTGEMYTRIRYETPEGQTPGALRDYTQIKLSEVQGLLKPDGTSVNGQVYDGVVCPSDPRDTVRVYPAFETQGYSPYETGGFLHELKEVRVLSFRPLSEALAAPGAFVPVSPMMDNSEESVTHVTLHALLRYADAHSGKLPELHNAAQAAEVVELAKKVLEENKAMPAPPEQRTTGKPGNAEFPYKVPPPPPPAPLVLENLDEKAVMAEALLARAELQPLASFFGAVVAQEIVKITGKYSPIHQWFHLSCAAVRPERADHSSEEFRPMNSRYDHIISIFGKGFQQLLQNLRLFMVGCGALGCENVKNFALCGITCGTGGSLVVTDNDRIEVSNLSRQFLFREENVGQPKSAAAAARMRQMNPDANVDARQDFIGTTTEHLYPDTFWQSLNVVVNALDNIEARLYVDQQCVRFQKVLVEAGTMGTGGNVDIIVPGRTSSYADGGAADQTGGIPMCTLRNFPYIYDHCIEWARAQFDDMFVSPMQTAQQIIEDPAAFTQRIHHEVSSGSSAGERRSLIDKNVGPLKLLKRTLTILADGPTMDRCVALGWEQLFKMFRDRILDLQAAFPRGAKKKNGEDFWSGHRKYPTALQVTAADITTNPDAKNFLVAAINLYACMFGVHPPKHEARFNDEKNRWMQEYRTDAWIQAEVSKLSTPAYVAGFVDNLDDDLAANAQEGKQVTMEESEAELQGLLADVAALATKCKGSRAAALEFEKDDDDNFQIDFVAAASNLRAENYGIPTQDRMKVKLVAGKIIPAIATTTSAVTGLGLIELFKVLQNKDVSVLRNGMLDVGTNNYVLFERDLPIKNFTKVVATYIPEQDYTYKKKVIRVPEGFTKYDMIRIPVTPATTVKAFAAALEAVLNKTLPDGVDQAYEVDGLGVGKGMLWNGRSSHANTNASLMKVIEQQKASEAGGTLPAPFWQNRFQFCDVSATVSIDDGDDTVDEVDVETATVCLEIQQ
Briefly: Leishmania donovani Ubiquitin Activating Enzyme (LdE1). The class given is functional. To be noted: 30 µM.

Assay [3] has as its target AMP-activated protein kinase, AMPK (Homo sapiens) (UniProt P54646+O43741+P54619+Q9UGJ0+Q9Y478+Q13131+Q9UGI9). Briefly: AMP-dependent Kinase enzyme assay. An in vitro enzyme assay that detects ADP turnover that is directly proportional to AMPK activity. This uses naive AMPK that is activated during the assay with MK-8722. To be noted: 30 µM. The class given is functional.

The target in assay [4] is Sialic acid-binding Ig-like lectin 9 (Homo sapiens) (UniProt Q9Y336). Briefly: Hs-Siglec9 ALPHAscreen SOP 20170721. To be noted: 10 µM. (Alpha assays give light when donor and acceptor beads are brought close together.)
Another assay has as its system Trypanosoma cruzi. Briefly: Trypanosoma cruzi phosphomannomutase and mannose-1-phosphate guanylyltransferase assay. The assay is classed as functional. To be noted: 10 µM.
The target in assay [5] is T2, Arginase-2, mitochondrial (Homo sapiens) (UniProt P78540).
T2 sequence (whole entry): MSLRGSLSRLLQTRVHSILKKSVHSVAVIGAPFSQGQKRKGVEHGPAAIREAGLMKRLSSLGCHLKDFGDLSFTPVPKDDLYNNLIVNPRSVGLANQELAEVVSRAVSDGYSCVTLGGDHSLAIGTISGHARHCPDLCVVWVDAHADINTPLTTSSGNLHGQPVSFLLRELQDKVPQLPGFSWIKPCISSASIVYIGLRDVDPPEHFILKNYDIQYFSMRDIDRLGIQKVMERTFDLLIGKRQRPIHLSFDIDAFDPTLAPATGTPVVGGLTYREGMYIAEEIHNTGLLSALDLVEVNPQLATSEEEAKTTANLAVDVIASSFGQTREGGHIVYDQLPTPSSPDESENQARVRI
Briefly: in vitro enzyme assay to detect the production of urea directly proportional to the activity of Arginase II. Also: in the data most compounds retested in dose-response had high values. The assay is classed as functional. To be noted: 33.3 µM.

The target of assay [6] is T3, Proteasome subunit beta (Trypanosoma cruzi) (UniProt O96673).
T3 sequence (whole entry): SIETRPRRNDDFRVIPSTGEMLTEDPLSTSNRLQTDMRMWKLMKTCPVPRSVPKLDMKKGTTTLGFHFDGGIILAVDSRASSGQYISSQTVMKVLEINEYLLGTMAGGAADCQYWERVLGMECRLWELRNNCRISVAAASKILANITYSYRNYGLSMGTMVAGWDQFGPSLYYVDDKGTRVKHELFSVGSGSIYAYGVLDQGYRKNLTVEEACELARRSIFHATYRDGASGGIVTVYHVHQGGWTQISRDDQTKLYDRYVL
Briefly: Trypanosoma cruzi proteasome chymotrypsin-like activity (TcProtChymo) assay. Also: in the data most compounds retested in dose-response had high values. The class given is functional. To be noted: 9.37 µM.

For another assay, the species on record is Homo sapiens. Briefly: To identify inhibition of the IFN signalling (Jak-Stat) pathway via expression of an eGFP reporter gene under the control of an IFN-stimulated response element (ISRE) containing MxA promoter. To be noted: 30 µM. The assay is classed as functional. For orientation: In a reporter assay the amount or activity of a reporter protein is the signal.

The target of assay [7] is T4, Tyrosyl-tRNA synthetase, putative (Trypanosoma cruzi (strain CL Brener)) (UniProt Q4DSP6).
T4 sequence (whole entry): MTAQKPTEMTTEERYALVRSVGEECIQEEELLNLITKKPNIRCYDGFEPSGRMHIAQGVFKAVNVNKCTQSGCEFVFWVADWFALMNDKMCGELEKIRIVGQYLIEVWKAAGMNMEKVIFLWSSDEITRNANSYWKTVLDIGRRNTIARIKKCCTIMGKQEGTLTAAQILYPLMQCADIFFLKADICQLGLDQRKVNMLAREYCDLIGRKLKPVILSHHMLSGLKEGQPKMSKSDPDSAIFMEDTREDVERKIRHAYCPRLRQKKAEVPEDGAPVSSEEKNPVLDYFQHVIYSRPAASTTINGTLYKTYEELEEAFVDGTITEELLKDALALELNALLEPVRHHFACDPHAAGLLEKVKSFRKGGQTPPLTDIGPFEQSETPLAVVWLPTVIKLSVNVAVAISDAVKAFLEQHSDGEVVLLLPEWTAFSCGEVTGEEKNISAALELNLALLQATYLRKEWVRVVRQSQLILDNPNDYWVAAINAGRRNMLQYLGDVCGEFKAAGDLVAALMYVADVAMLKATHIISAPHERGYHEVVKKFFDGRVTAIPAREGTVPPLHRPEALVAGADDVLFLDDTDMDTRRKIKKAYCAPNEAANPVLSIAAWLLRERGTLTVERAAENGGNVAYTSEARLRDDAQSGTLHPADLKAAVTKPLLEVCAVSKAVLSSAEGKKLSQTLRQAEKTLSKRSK
Briefly: Trypanosoma cruzi tyrosyl tRNA synthetase (TcYRS) _High Tyrosine SOP. Also: in the data most compounds retested in dose-response had high values. The assay is classed as functional. To be noted: 30 µM.

In assay [8] the target is T4, Tyrosyl-tRNA synthetase, putative (Trypanosoma cruzi (strain CL Brener)). Briefly: Trypanosoma cruzi tyrosyl tRNA synthetase (TcYRS) SOP. To be noted: 30 µM. The class given is functional.
Assay [9] concerns the target Chromo domain-containing protein 1 (Saccharomyces cerevisiae (strain ATCC 204508 / S288c) (Baker's yeast)) (UniProt P32657). Briefly: ScCHD-1 Enzyme Inhibition Assay. Also: in the data most compounds retested in dose-response had high values. The assay is classed as functional. To be noted: 30 µM.

Sialic acid-binding Ig-like lectin 9 (Homo sapiens), sequence (Q9Y336 whole entry): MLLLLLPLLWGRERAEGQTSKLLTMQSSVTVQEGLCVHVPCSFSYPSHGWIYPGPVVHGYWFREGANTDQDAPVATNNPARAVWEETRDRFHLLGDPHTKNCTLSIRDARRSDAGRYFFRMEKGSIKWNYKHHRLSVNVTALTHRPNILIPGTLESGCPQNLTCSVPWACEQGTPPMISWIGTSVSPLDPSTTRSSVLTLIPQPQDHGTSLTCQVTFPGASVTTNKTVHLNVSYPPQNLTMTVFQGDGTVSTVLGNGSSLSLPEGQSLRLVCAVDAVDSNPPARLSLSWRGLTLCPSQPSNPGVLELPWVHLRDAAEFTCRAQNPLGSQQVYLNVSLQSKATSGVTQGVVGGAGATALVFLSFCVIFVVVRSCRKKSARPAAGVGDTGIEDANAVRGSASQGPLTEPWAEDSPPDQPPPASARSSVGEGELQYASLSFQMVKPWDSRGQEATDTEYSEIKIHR
Chromo domain-containing protein 1 (Saccharomyces cerevisiae (strain ATCC 204508 / S288c) (Baker's yeast)), sequence (P32657 whole entry, the tested form may be a part): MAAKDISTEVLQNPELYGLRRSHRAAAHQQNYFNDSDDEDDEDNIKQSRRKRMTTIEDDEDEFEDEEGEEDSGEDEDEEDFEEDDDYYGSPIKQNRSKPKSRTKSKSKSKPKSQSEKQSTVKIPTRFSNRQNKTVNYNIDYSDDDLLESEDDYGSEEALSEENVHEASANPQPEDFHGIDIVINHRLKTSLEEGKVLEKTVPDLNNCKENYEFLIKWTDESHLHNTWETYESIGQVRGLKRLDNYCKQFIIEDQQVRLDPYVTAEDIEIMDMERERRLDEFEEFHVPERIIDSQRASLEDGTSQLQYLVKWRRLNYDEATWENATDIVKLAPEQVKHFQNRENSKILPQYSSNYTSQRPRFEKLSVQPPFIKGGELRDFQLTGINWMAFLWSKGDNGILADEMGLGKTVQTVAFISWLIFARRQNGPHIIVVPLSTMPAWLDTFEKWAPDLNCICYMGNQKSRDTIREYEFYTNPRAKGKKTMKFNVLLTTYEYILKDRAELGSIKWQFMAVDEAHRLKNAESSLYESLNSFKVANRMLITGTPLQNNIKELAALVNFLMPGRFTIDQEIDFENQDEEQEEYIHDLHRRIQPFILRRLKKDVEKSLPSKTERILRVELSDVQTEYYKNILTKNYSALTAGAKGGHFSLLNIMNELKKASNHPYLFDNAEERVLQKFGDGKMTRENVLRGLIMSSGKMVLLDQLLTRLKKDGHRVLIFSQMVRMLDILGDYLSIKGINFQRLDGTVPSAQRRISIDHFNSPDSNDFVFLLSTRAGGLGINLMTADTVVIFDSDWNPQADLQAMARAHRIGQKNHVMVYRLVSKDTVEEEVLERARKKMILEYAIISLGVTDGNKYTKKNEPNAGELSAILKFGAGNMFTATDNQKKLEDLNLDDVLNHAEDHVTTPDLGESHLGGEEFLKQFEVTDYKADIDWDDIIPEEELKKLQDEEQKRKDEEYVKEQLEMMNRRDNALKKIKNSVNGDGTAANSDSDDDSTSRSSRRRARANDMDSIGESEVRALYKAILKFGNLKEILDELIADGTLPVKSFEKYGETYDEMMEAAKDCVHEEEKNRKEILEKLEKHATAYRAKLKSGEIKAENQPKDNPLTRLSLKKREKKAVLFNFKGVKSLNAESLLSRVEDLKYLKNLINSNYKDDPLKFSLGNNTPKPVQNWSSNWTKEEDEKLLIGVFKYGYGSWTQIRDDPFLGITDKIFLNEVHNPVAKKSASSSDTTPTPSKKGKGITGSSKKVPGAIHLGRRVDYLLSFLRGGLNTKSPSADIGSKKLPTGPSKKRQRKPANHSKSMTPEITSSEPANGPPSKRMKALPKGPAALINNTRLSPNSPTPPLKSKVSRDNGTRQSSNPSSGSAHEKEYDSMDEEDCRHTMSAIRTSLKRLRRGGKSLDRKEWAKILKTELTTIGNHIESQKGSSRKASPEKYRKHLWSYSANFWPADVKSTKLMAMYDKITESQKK
Protein translocase subunit SecA (Escherichia coli (strain K12)), sequence (P10408 whole entry): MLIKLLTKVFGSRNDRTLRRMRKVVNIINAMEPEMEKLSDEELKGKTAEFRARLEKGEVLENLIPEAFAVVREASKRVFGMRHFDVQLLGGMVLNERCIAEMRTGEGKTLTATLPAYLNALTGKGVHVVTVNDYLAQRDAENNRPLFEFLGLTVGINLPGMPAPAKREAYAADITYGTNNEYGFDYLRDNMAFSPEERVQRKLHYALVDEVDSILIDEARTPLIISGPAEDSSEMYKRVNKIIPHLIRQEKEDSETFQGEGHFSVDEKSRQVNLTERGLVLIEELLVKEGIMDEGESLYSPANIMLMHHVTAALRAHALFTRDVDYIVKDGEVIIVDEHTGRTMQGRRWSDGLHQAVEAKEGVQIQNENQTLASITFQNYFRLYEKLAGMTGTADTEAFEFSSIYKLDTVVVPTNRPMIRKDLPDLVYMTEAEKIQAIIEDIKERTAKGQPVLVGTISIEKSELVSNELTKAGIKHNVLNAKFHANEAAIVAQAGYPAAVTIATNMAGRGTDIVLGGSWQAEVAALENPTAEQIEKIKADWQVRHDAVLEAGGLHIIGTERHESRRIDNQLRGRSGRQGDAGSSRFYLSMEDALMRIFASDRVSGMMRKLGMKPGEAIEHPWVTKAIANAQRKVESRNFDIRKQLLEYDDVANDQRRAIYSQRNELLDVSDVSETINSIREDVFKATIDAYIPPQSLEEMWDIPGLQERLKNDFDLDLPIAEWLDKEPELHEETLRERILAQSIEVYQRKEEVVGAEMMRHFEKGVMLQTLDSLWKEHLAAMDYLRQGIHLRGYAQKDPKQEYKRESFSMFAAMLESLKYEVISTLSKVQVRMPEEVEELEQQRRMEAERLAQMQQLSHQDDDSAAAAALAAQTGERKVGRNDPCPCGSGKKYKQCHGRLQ

Regarding `COc1cc(CNC(=O)CNc2cc(Cl)ccc2OC)ccn1`, the Percent Effect in [1] is -4.04%; in [2], 0%; in assay [3], -0.0708%; in [4], 2.86%; in the assay with Trypanosoma cruzi, -2.55%; in assay [5] it was 0.802%. Besides, the Percent Effect in assay [6] is 3.6%; in the assay listed under Homo sapiens it was 9.38%; in assay [7], -4.43%; in assay [8] it was 3.7%; in [9], 0.373%.
Take `Cc1cc(=O)[nH]c(NCCNC(=O)C(c2ccc(F)cc2)N(C)C)n1` (stereo not drawn): the Percent Effect in assay [1] is 4.65%; in assay [2], 11%; in [3], 0.926%; in assay [4] it was 2.46%; in the assay with Trypanosoma cruzi, -9.72%; in assay [5], -10.8%. For the same molecule, the Percent Effect in assay [6] is 17.4%; in the assay filed under Homo sapiens, 21.7%; in [7], 8.33%; in assay [8], 16.1%; in assay [9], -5.31%.
With `CCn1nnc2cc(C(=O)N3CCCC3Cn3cc(C)cn3)ccc21` (stereo not drawn), the Percent Effect is -1.32% in assay [1]; -5.06% in assay [2]; -2.65% in assay [3]; 3.15% in assay [4]; 3.31% with Trypanosoma cruzi; 2.28% in [5]. The Percent Effect was 0.737% in assay [6]; 9.94% in the assay listed under Homo sapiens; 0.493% in assay [7]; 1.27% in [8]; 0.343% in assay [9].
For the molecule `O=S1(=O)CCN(Cc2cccnc2)[C@H]2CCN(c3ncccn3)CC[C@H]21`, the Percent Effect was -8.77% in assay [1]; -2.7% in assay [2]; -0.0275% in [3]; 20.3% in assay [4]; -3.91% in the assay with Trypanosoma cruzi; -0.417% in [5]. In addition, the Percent Effect was -2.62% in assay [6]; 16.4% in the assay listed under Homo sapiens; 3.96% in assay [7]; -1.22% in assay [8]; 0.188% in assay [9].
As for `O=c1[nH]c2c(c(=O)n1C1CCCCC1)CCC2Nc1ccccc1Cl` (stereo not drawn), the Percent Effect was -2.47% in assay [1]; 6.67% in [2]; -9.22% in assay [3]; -1.39% in [4]; 4.71% with Trypanosoma cruzi; 92.1% in assay [5]. The Percent Effect was 5.36% in [6]; 33.1% in the assay filed under Homo sapiens; -9.52% in assay [7]; -7.69% in [8]; -11.3% in assay [9].
With `O=C(C1=CCCC1)N1CCC[C@]2(C[C@@H](Oc3ncccc3F)CO2)C1`, the Percent Effect in assay [1] is -0.607%; in assay [2], -5.48%; in assay [3] it was -7.12%; in assay [4] it was 6.71%; in the assay on Trypanosoma cruzi, 3.77%; in [5] it was 0.399%. In addition, the Percent Effect in assay [6] was 23.2%; in the assay listed under Homo sapiens, 23.5%; in assay [7], 5.21%; in assay [8], 13.6%; in assay [9], -3.32%.
Turning to `Cc1ccccc1-c1cc(NC(=O)CC(C)C)n(CCO)n1`, the Percent Effect is -2.35% in assay [1]; 2.63% in assay [2]; -11.8% in [3]; 0.669% in [4]; -6.33% in the assay with Trypanosoma cruzi; 2.37% in [5]. Moreover, the Percent Effect in [6] was 5.46%; in the assay listed under Homo sapiens, 0.574%; in assay [7] it was 3.19%; in assay [8] it was 5.2%; in assay [9], -3.67%.
Take `O=C(NCCc1nnc2n1CCC2)NCC1(c2cccc(F)c2)CC1`: the Percent Effect in assay [1] was -7.67%; in assay [2], -5.26%; in [3] it was 5.7%; in assay [4], -1.62%; in the assay on Trypanosoma cruzi, 2.43%; in assay [5], 0%. Further, the Percent Effect in assay [6] is -1.44%; in the assay listed under Homo sapiens it was -9.73%; in assay [7] it was 2.13%; in assay [8] it was 5.2%; in assay [9] it was 1.42%.
